# Results taken from the supplement of paper PMC12282887.
# ± gives the standard deviation of the averaged measurements.
# Tests used:
# Experiment in all cases: promoter activity interaction Z-score (Lux/OD deviation from empty-vector control); higher = stronger promoter induction by the compound
# [1] = system: E. coli BW25113 acrABp lux reporter
# Method in brief: (§1)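 E. coli BW25113, as wild type or one of three single-gene deletion strains, carried low-copy luxCDABE promoter reporters and grew in 40 µl LB Lennox in 384-well plates at 37°C, with OD600 and luminescence read every 30 min for 12 h. Each compound was run at four 1:2 dilutions in biological duplicates, integration spanned 0–8 h for wild type and 1–9 h for deletion strains, and wells under 10% of the median growth value were dropped. The score is the Z-transformed residual of growth-normalised luminescence fitted against a control.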
# [2] = system: E. coli BW25113 marRABp lux reporter
# Method in brief: as §1
# [3] = system: E. coli BW25113 micFp lux reporter
# Method in brief: as §1
# [4] = system: E. coli BW25113 ompFp lux reporter
# Method in brief: as §1
# [5] = system: E. coli BW25113 robp lux reporter
# Method in brief: as §1
# [6] = system: E. coli BW25113 soxSp lux reporter
# Method in brief: as §1
# [7] = system: E. coli BW25113 tolCp lux reporter
# Method in brief: as §1
# [8] = 0.056 µg/ml, genetic background: wild type
# [9] = 0.056 µg/ml, genetic background: ΔmarA
# [10] = 0.056 µg/ml, genetic background: Δrob
# [11] = 0.056 µg/ml, genetic background: ΔsoxS
# [12] = 0.11 µg/ml, genetic background: wild type
# [13] = 0.11 µg/ml, genetic background: ΔmarA
# [14] = 0.11 µg/ml, genetic background: Δrob
# [15] = 0.11 µg/ml, genetic background: ΔsoxS
# [16] = 0.22 µg/ml, genetic background: wild type
# [17] = 0.22 µg/ml, genetic background: ΔmarA
# [18] = 0.22 µg/ml, genetic background: Δrob
# [19] = 0.22 µg/ml, genetic background: ΔsoxS
# [20] = 0.44 µg/ml, genetic background: wild type
# [21] = 0.44 µg/ml, genetic background: ΔmarA
# [22] = 0.44 µg/ml, genetic background: Δrob
# [23] = 0.44 µg/ml, genetic background: ΔsoxS
compound,measurement,setting,value
CN(C)[C@@H]1C(O)=C(C(N)=O)C(=O)[C@@]2(O)C(O)=C3C(=O)c4c(O)cccc4[C@@](C)(O)[C@H]3C[C@@H]12 [Tetracycline],promoter activity interaction Z-score,[1]; [8],0.26 ± 0.44
same,promoter activity interaction Z-score,[1]; [9],0.996 ± 0.81
same,promoter activity interaction Z-score,[1]; [10],-0.021 ± 0.06
same,promoter activity interaction Z-score,[1]; [11],-0.156 ± 0.057
same,promoter activity interaction Z-score,[1]; [12],0.439 ± 0.11
same,promoter activity interaction Z-score,[1]; [13],0.363 ± 1.1
same,promoter activity interaction Z-score,[1]; [14],0.655 ± 0.19
same,promoter activity interaction Z-score,[1]; [15],0.643 ± 0.026
same,promoter activity interaction Z-score,[1]; [16],1.07 ± 0.24
same,promoter activity interaction Z-score,[1]; [17],-0.35 ± 0.28
same,promoter activity interaction Z-score,[1]; [18],1.78 ± 0.42
same,promoter activity interaction Z-score,[1]; [19],1.59 ± 0.34
same,promoter activity interaction Z-score,[1]; [20],2.18 ± 0.16
same,promoter activity interaction Z-score,[1]; [21],-1.42 ± 0.33
same,promoter activity interaction Z-score,[1]; [22],5.96
same,promoter activity interaction Z-score,[1]; [23],-1.22
same,promoter activity interaction Z-score,[2]; [8],0.665 ± 0.88
same,promoter activity interaction Z-score,[2]; [9],1.07 ± 0.1
same,promoter activity interaction Z-score,[2]; [10],0.256 ± 0.36
same,promoter activity interaction Z-score,[2]; [11],0.136 ± 0.061
same,promoter activity interaction Z-score,[2]; [12],2.13 ± 0.84
same,promoter activity interaction Z-score,[2]; [13],1.76 ± 0.44
same,promoter activity interaction Z-score,[2]; [14],0.771 ± 0.16
same,promoter activity interaction Z-score,[2]; [15],1.22 ± 0.7
same,promoter activity interaction Z-score,[2]; [16],2.83 ± 0.4
same,promoter activity interaction Z-score,[2]; [17],3.06 ± 0.18
same,promoter activity interaction Z-score,[2]; [18],1.16 ± 0.43
same,promoter activity interaction Z-score,[2]; [19],2.13 ± 0.087
same,promoter activity interaction Z-score,[2]; [20],2.24 ± 1
same,promoter activity interaction Z-score,[2]; [21],0.451 ± 0.1
same,promoter activity interaction Z-score,[2]; [22],0.992 ± 0.29
same,promoter activity interaction Z-score,[2]; [23],2.56
same,promoter activity interaction Z-score,[3]; [8],1.46 ± 0.49
same,promoter activity interaction Z-score,[3]; [9],0.0522 ± 0.015
same,promoter activity interaction Z-score,[3]; [10],-0.0785 ± 0.057
same,promoter activity interaction Z-score,[3]; [11],0.373 ± 0.06
same,promoter activity interaction Z-score,[3]; [12],2.61 ± 0.64
same,promoter activity interaction Z-score,[3]; [13],0.188 ± 0.14
same,promoter activity interaction Z-score,[3]; [14],0.177 ± 0.19
same,promoter activity interaction Z-score,[3]; [15],1.44 ± 0.23
same,promoter activity interaction Z-score,[3]; [16],3.37 ± 0.62
same,promoter activity interaction Z-score,[3]; [17],0.403 ± 0.2
same,promoter activity interaction Z-score,[3]; [18],0.131 ± 0.15
same,promoter activity interaction Z-score,[3]; [19],1.86 ± 0.2
same,promoter activity interaction Z-score,[3]; [20],0.313 ± 0.3
same,promoter activity interaction Z-score,[3]; [21],0.3 ± 0.28
same,promoter activity interaction Z-score,[3]; [22],-0.128 ± 0.088
same,promoter activity interaction Z-score,[3]; [23],-0.349 ± 0.37
same,promoter activity interaction Z-score,[4]; [8],1.85 ± 1.5
same,promoter activity interaction Z-score,[4]; [9],1.72 ± 1.3
same,promoter activity interaction Z-score,[4]; [10],1.96 ± 1.3
same,promoter activity interaction Z-score,[4]; [11],0.631 ± 0.11
same,promoter activity interaction Z-score,[4]; [12],2.68 ± 1
same,promoter activity interaction Z-score,[4]; [13],2.53 ± 0.79
same,promoter activity interaction Z-score,[4]; [14],2.36 ± 0.4
same,promoter activity interaction Z-score,[4]; [15],2.15 ± 1
same,promoter activity interaction Z-score,[4]; [16],1.98 ± 0.54
same,promoter activity interaction Z-score,[4]; [17],1.86 ± 0.28
same,promoter activity interaction Z-score,[4]; [18],1.26 ± 0.07
same,promoter activity interaction Z-score,[4]; [19],2.71 ± 0.19
same,promoter activity interaction Z-score,[4]; [20],-0.73 ± 0.18
same,promoter activity interaction Z-score,[4]; [21],-1.97 ± 1.1
same,promoter activity interaction Z-score,[4]; [23],-3.24
same,promoter activity interaction Z-score,[5]; [8],0.998 ± 1.4
same,promoter activity interaction Z-score,[5]; [9],0.179 ± 0.2
same,promoter activity interaction Z-score,[5]; [10],0.105 ± 0.73
same,promoter activity interaction Z-score,[5]; [11],-0.0139 ± 0.3
same,promoter activity interaction Z-score,[5]; [12],1.13 ± 0.42
same,promoter activity interaction Z-score,[5]; [13],-0.0571 ± 0.62
same,promoter activity interaction Z-score,[5]; [14],0.458 ± 0.4
same,promoter activity interaction Z-score,[5]; [15],0.51 ± 0.84
same,promoter activity interaction Z-score,[5]; [16],-0.261 ± 0.053
same,promoter activity interaction Z-score,[5]; [17],-0.985 ± 0.35
same,promoter activity interaction Z-score,[5]; [18],0.638 ± 0.37
same,promoter activity interaction Z-score,[5]; [19],0.945 ± 1.1
same,promoter activity interaction Z-score,[5]; [20],-1.59 ± 0.88
same,promoter activity interaction Z-score,[5]; [21],-2.19 ± 0.95
same,promoter activity interaction Z-score,[5]; [23],-2.66 ± 0.43
same,promoter activity interaction Z-score,[6]; [8],0.151 ± 0.19
same,promoter activity interaction Z-score,[6]; [9],0.0648 ± 0.063
same,promoter activity interaction Z-score,[6]; [10],-0.00055 ± 0.21
same,promoter activity interaction Z-score,[6]; [11],-0.162 ± 0.37
same,promoter activity interaction Z-score,[6]; [12],0.728 ± 0.037
same,promoter activity interaction Z-score,[6]; [13],0.346 ± 0.055
same,promoter activity interaction Z-score,[6]; [14],0.252 ± 0.33
same,promoter activity interaction Z-score,[6]; [15],0.493 ± 0.026
same,promoter activity interaction Z-score,[6]; [16],1.18 ± 0.3
same,promoter activity interaction Z-score,[6]; [17],0.609 ± 0.14
same,promoter activity interaction Z-score,[6]; [18],0.598 ± 0.38
same,promoter activity interaction Z-score,[6]; [19],1.26 ± 0.17
same,promoter activity interaction Z-score,[6]; [20],1.56 ± 0.18
same,promoter activity interaction Z-score,[6]; [21],1.47 ± 0.25
same,promoter activity interaction Z-score,[6]; [22],1.46 ± 1
same,promoter activity interaction Z-score,[6]; [23],0.966 ± 0.8
same,promoter activity interaction Z-score,[7]; [8],0.446 ± 0.25
same,promoter activity interaction Z-score,[7]; [9],0.201 ± 0.44
same,promoter activity interaction Z-score,[7]; [10],0.673 ± 1.5
same,promoter activity interaction Z-score,[7]; [11],-0.654 ± 0.27
same,promoter activity interaction Z-score,[7]; [12],1.04 ± 0.64
same,promoter activity interaction Z-score,[7]; [13],0.0643 ± 0.81
same,promoter activity interaction Z-score,[7]; [14],0.925 ± 0.084
same,promoter activity interaction Z-score,[7]; [15],-0.579 ± 0.46
same,promoter activity interaction Z-score,[7]; [16],1.19 ± 1.5
same,promoter activity interaction Z-score,[7]; [17],1.09 ± 0.74
same,promoter activity interaction Z-score,[7]; [18],1.09 ± 0.63
same,promoter activity interaction Z-score,[7]; [19],0.351 ± 1.5
same,promoter activity interaction Z-score,[7]; [20],-0.0424 ± 0.045
same,promoter activity interaction Z-score,[7]; [21],1.29 ± 2
same,promoter activity interaction Z-score,[7]; [22],1.15 ± 0.23
same,promoter activity interaction Z-score,[7]; [23],0.632 ± 1.4
